NPC1 prom act: activates the NPC1 promoter; Huh7 NPC1 promoter luciferase reporter, 24 h; Potency, µM (series often up to 9.22 µM), for the others: at the top dose activation, most hits filed as activators; 320,000 compounds, 2.4% hits; AID 485313; note: % of control where 0% means no effect; nearly all actives have a fitted effect of over 60% in size
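Luminescence read-out of NPC1 promoter-driven luciferase in stably transfected Huh7 cells; compounds delivered in DMSO and left 24 h at 37C, 5% CO2, qHTS titration format.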
ELG1 DNA repair: ELG1-dependent DNA repair inhibition | Potency, µM (titrated, usually from 46.1 µM), for the others: at the highest dose activity change, negative = inhibition, hits mostly inhibitors | HEK293T ELG1-luciferase reporter, luminescence, 16 h; DNA damage induced by 5-fluorouridine | 330,000 compounds, 2.3% hits; note: % is set by controls: 0 for no effect and ±100 for the full control effect; nearly all actives have a fitted effect of over 55% in size
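Overnight (16 hr) co-exposure of 2,000 cells/well to 5-fluorouridine and compound at 37 °C preceded detection. Luciferase was quantified via ONE-Glo luminescence; loss of signal denotes inhibition.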
FLuc counter: firefly luciferase modulation, counter-screen for miR-21 project; P08659; purified FLuc, Km substrates, luminescence inhibition; Potency, µM (doses to about 57.5 µM), without a hit: at the top dose activity change, negative = inhibition, actives largely listed as inhibitors; 360,000 compounds, 6.9% hits; AID 588342;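 note: plate controls were vehicle for no effect and reference inhibitor for full effect; nearly all actives have a fitted effect of over 55% in size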
Target sequence (P08659 whole entry, looked up): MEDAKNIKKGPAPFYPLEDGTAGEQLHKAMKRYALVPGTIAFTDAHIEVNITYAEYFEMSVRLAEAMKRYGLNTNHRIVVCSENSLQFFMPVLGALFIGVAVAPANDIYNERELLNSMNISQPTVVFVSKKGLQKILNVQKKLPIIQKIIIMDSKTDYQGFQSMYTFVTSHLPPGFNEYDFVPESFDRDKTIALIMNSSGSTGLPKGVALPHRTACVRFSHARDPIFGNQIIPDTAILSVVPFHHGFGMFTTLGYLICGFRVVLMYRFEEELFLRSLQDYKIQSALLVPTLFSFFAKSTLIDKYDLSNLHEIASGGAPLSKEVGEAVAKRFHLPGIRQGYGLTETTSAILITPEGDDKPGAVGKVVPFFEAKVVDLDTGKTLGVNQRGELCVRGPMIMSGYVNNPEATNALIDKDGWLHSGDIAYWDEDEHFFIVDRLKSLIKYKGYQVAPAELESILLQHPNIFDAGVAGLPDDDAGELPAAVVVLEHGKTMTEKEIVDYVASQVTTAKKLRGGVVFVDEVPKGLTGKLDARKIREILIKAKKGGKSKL
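Biochemical qHTS of compounds, final roughly 60 µM downward over six points, against 10 nM purified firefly luciferase using Km concentrations of substrates (10 uM D-luciferin, 10 uM ATP) in Tris acetate pH 7.5 buffer; luminescence output.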
SMN2 splice up: enhancers of SMN2 splice variant expression. HEK293 SMN2-luciferase splicing reporter, luminescence, 30-36 h. 210,000 compounds, 2.8% hits. Potency, µM (doses to about 46.1 µM), inactives show at the top dose activity change, positive = activation, most hits filed as activators; note: % of control where 0% means no effect; nearly all actives have a fitted effect of over 55% in size
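HEK293 cells carry an SMN2 minigene-luciferase reporter in which exon 7 inclusion puts luciferase in frame. Cells were seeded at 2000 cells/well, attached for 10-12 hours, then exposed to compounds for 30-36 hours at 37C before ONE-Glo luminescence.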
ELG1 genotoxic: inducers of genotoxicity in HEK293T ELG1-luciferase cells. AID 504466. Potency, µM (highest dose often 46 µM), without a hit: top-dose activity change, positive = activation, hits mostly activators. HEK293T ELG1-luciferase reporter, luminescence, 16 h. 330,000 compounds, 1.3% hits; note: % of control where 0% means no effect; nearly all actives have a fitted effect of over 60% in size
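HEK293T cells expressing luciferase-tagged ELG1 were exposed to compound or DMSO vehicle for 16 hr at 37 °C and 5% CO2. Luciferase activity was then measured with ONE-Glo after 30 min at room temperature.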
Rab9 prom act: Rab9 promoter activation. Huh7 Rab9 promoter-luciferase reporter, luminescence, 24 h. Potency, µM (doses to about 9.22 µM), for inactives: at the top dose activation, negative = inhibition, usual class: activators. 320,000 compounds, 2.8% hits. AID 485297; note: % of control where 0% means no effect; nearly all actives have a fitted effect of over 60% in size
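Steps: seed 1500 Huh7 Rab9-luc cells per well, rest 2 h at 37 °C; add compound in DMSO; incubate 24 h; add luciferase reagent, 10 min ambient; read luminescence.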
* marks the source's active call; other numbers are inactive results; ? = inconclusive; . = not tested or not shown; [ ] = dose if it differs, or a comment. Shown are actives, neighbours in structure and some others; about 9.3% of the full set was active somewhere. Calls come from the whole dose curve; as a rule, active = well fitted curve in the direction sought with a large enough effect; inconclusive = small, poorly fitted or top-dose-only effect, or another doubt; inactive = no such curve, though single readings can be large; an effect the other way counts as inactive or inconclusive. Potency is the fitted concentration of half-maximal effect.

SMILES | NPC1 prom act | ELG1 DNA repair | FLuc counter | SMN2 splice up | ELG1 genotoxic | Rab9 prom act
COc1ccccc1NC(CC(=O)c1ccccc1)C(=O)OCC(=O)c1ccc(F)cc1 (stereo unspecified) | 16% | ? | 1.7µM* | 5.6µM* | 1.6µM* | 13%
CCOc1ccc(C(=O)Nc2cccc(C(=O)O)c2C)cc1Cl | ? | ? | 3.4µM* | 0.5µM* | -10% | ?
Cc1ccc(N=Cc2cc(C)n(C3CCCC3)c2C)cc1 | 6% | 21% | 11µM* | 11% | 0% | -6%
Cc1nn(C)cc1CN(C)S(=O)(=O)c1cccc([N+](=O)[O-])c1 | -3% | 8% | -2% | -39% | -1% | -2%
CC(=O)N1c2ccc(S(=O)(=O)NCCC(=O)NC3CCCCCC3)cc2CC1C (stereo unspecified) | -3% | -7% | 1% | . | -1% | -8%
COc1ccc(OC)c(CN2CCN(C(=O)c3cc(S(=O)(=O)Nc4ccccc4OC)ccc3C)CC2)c1 | 2% | 23µM* | 6% | . | -9% | -4%
Cc1cccc(-c2nc(SCCCOc3ccccc3Cl)n3[nH]c(=O)cc3n2)c1 | . | . | 6.7µM* | . | . | .
COC(=O)c1cc(NC(=O)Nc2cc(OC)ccc2OC)cc(C(=O)OC)c1 | 6% | -7% | -1% | -8% | -11% | -5%
Cc1nc(/C(N)=N/OC(=O)c2ccc(Cl)cc2)c(C(F)(F)F)o1 | -5% | 9% | 7.6µM* | . | 3% | -3%
CC(=O)NCC1COc2ccccc2O1 (stereo unspecified) | -3% | 0% | -2% | . | -1% | 1%
O=C(NC(=S)Nc1ccccc1)c1ccc(-c2ccccc2)cc1 | ? | ? | -11% | -1%[1.84 µM] | 7% | ?
C=CCC[C@@H](Cc1ccc(F)cc1)C(=O)OC[C@@H](Cc1c[nH]c2ccccc12)NC(=O)[C@@H](CC=C)CC(=O)N(CCO)Cc1ccccc1 | . | ? | . | . | -13% | .
COCC(=O)n1nc(-c2ccccc2)nc1NCc1ccc(N(C)C)cc1 | ? | ? | 17µM* | ? | ? | ?
CC(NC(=O)Nc1ccc(Cl)cc1)c1ccc2c(c1)OCO2 (stereo unspecified) | -4% | 12% | -1% | . | -5% | 4%
CCOC(=O)c1sc(NC(=O)c2sccc2C)cc1C | 0.63µM* | ? | 1.7µM* | 6.3µM* | 2.6µM* | 0.56µM*
O=[N+]([O-])c1cc(Cl)ccc1NCCNS(=O)(=O)c1ccccc1 | 2% | 4% | 27µM* | -20% | 1% | -3%
COc1ccccc1NS(=O)(=O)c1cccc(C(=O)NNC(=O)c2ccc(NC(C)=O)cc2)c1 | -4% | 6% | 3% | . | -2% | -4%
CCOCc1c(C(=O)NC2=Nc3ccccc3NC(CC)=C2C(=O)OCC)oc2ccccc12 | 1% | 8.2µM* | -7% | -51% | -14% | -2%
O=C(CSc1ncnc2nc[nH]c12)c1ccc(Cl)cc1 | 12% | 9% | -9% | . | 11% | 17%
CC(=O)c1cc2ccc(O)cc2oc1=O | 0% | 5% | 0% | . | 2% | -7%
CC1CCCN(c2ccc3nc4ccccc4c(=O)n3n2)C1 (stereo unspecified) | ? | ? | 1.1µM* | 1.3µM* | -12% | ?
CC(C)CCN(C(=O)c1ccc(Br)cc1)c1c(N)n(Cc2ccccc2)c(=O)[nH]c1=O | -3% | -3% | 7% | . | 1% | 3%
Cc1ccc(NC(=O)C(OC(=O)c2cnc(C)cn2)c2ccccc2)c([N+](=O)[O-])c1 (stereo unspecified) | 2% | 11% | 3% | . | 5% | 2%
CCOC(=O)N1CCN(C(=O)CSc2ccc(-c3ccc(OC)c(OC)c3)nn2)CC1 | 2% | ? | 17µM* | 2% | -14% | 5%
O=C(Nc1ccc(-c2cn3ccsc3n2)cc1)C1CC1 | 2.2µM* | ? | 2.7µM* | ? | ? | 1.6µM*
CCc1ccc(C(C)NC(=O)C2CCCO2)cc1 (stereo unspecified) | 2% | -12% | 10% | . | -11% | -2%

High-throughput results from PubChem.
